Several values for one entry are separate records, joined by “and”; a condition that tells them apart may be missing. Identical values can stand only once. Results filed as inconclusive are left out. Where a structure was tested more than once in an assay, its records may differ in their call. Activity calls are given as the source filed them. Unless noted, the call rests on the fitted dose curve.
Experiments:
[1] = Nuclear factor erythroid 2-related factor 2/antioxidant responsive element (Nrf2/ARE) small molecule agonists: qHTS cell viability counter screen in human keratinocytes (AID 1919968; active means well fitted curve in the direction sought with a large enough effect in the repeat runs; an effect the other way counts as inactive or inconclusive; further: nearly all actives have a fitted effect of over 55% in size; further: potency means the concentration at half of the fitted maximal effect)
Summary of the method: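 After a 5 h attachment period, ARE-reporter keratinocytes were dosed with compounds in DMSO and then cultured 23 h at 37 C. Cell viability came from CellTiter-Fluor signal read after a further 1 h.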

[2] = Nuclear factor erythroid 2-related factor 2/antioxidant responsive element (Nrf2/ARE) small molecule agonists: luciferase reporter gene qHTS assay in human keratinocytes (AID 1919969); further: nearly all actives have a fitted effect of over 35% in size; further: potency means the concentration at half of the fitted maximal effect
[3] = biological target: Gonadotropin-releasing hormone receptor (Homo sapiens) (UniProt P30968); assay: Human gonadotropin-releasing hormone receptor (GnRHR) small molecule agonists, calcium flux assay in GnRHR-HEK293 cells (AID 1920063); further: nearly all actives have a fitted effect of over 35% in size
Summary of the method: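 We seeded human GnRHR-expressing HEK293 cells for 18 hours, loaded them with calcium dye for an hour at 37 C, added test compounds, and recorded fluorescence intensity kinetically for three minutes.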

[4] = biological target: KiSS-1 receptor (Homo sapiens) (UniProt Q969F8); assay: Human kisspeptin (KISS1R) small molecule agonists, calcium flux assay in KISS1R-HEK293 cells (AID 1920064; active means well fitted curve in the direction sought with a large enough effect in the repeat runs; an effect the other way counts as inactive or inconclusive)
Summary of the method: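 Kinetic calcium assay, 1 s sampling over 3 min at Ex/Em 480/540, in HEK293 cells engineered with human KISS1R; compounds delivered in DMSO after 1 h dye loading.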

[5] = G protein-coupled receptor (GPCR) small molecule agonists, calcium flux assay: HEK293 wild type cell line counter screen (AID 1920065)
Summary of the method: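 Calcium-sensitive dye, loaded 1 h at 37 C into cells cultured 18 h, reports compound-evoked calcium release as fluorescence (Ex/Em 480/540), measured over 3 min. Agonist mode; 15-point titrations, triplicate.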

[6] = p53 small molecule agonists, cell-based qHTS assay with human liver microsomes: qHTS cell viability counter screen (AID 1963579); further: nearly all actives have a fitted effect of over 45% in size; further: potency means the concentration at half of the fitted maximal effect
Summary of the method: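 Viability of p53RE-bla cells is measured as CellTiter-Glo luminescence following a 16 h, 37 C incubation with compound, liver microsomes from human donors and NADPH.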

[7] = p53 small molecule agonists, cell-based qHTS assay with rat liver microsomes: qHTS cell viability counter screen (AID 1963580); further: nearly all actives have a fitted effect of over 45% in size; further: potency means the concentration at half of the fitted maximal effect
Summary of the method: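 p53RE-bla HCT-116 cells (4,000/well) rested 5 h at 37 C, then given Tox21 compounds in DMSO with rat liver microsomes (0.5 mg/mL final) plus NADPH (0.5 mg/mL final) for 16 h at 37 C. Viability read by CellTiter-Glo luminescence after 30 min at room temperature.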

[8] = p53 small molecule agonists, cell-based qHTS assay: qHTS cell viability counter screen (AID 1963581); further: nearly all actives have a fitted effect of over 45% in size; further: potency means the concentration at half of the fitted maximal effect
Summary of the method: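 Following 5 h attachment, HCT-116 p53RE-bla cells took up compound for 16 h at 37 C; the reporter was read with B/G FRET substrate (2 h RT), and viability then via CellTiter-Glo ATP luminescence.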

[9] = p53 small molecule agonists, cell-based qHTS assay (AID 1963582; active means well fitted activation curve with a large enough effect in the signal ratio in the repeat runs, not every such curve was filed as active; the % refers to the signal ratio)
Summary of the method: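 In this cell-based concentration-response screen, a p53 response element drives beta-lactamase; cells received DMSO-borne compounds after 5 h culture and were incubated a further 16 h before FRET substrate development.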

[10] = biological target: 5-hydroxytryptamine receptor 2A (Homo sapiens) (UniProt P28223); assay: 5-hydroxytryptamine receptor 2A (HTR2A) small molecule antagonists, cell-based qHTS assay (AID 1963586); further: nearly all actives have a fitted effect of over 45% in size; further: potency means the concentration at half of the fitted maximal effect
Summary of the method: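 Antagonist-mode intracellular calcium assay: DOI (4 nM) added after 5 min compound pre-incubation at room temperature to dye-loaded HTR2A-CHO cells. Fluorescence followed for 3 min, sampled every second.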

[11] = biological target: 5-hydroxytryptamine receptor 2A (Homo sapiens) (UniProt P28223); assay: 5-hydroxytryptamine receptor 2A (HTR2A) small molecule agonists, cell-based qHTS assay (AID 1963587); further: nearly all actives have a fitted effect of over 30% in size; further: potency means the concentration at half of the fitted maximal effect
Summary of the method: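 HTR2A-CHO cells, plated 18 h at 37 C/5% CO2, dye-loaded 1 h at 37 C; compounds in DMSO added by pin tool (agonist mode). Intracellular calcium flux read as kinetic fluorescence on FDSS over 2 min at 1 s intervals.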

[12] = biological target: Muscarinic acetylcholine receptor M1 (Homo sapiens) (UniProt P11229); assay: Cholinergic receptor muscarinic 1 (CHRM1) small molecule antagonists, cell-based qHTS assay (AID 1963588); further: nearly all actives have a fitted effect of over 40% in size
Summary of the method: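 CHRM1-CHO calcium-flux assay, antagonist mode. Cells were seeded 18 h, dye-loaded 1 h at 37 C and given compound for 5 min at RT, then acetylcholine was added at 50nM. FDSS fluorescence was read 3 min; 15 concentrations, three runs.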

[13] = biological target: Muscarinic acetylcholine receptor M1 (Homo sapiens) (UniProt P11229); assay: Cholinergic receptor muscarinic 1 (CHRM1) small molecule agonists, cell-based qHTS assay (AID 1963589); further: nearly all actives have a fitted effect of over 35% in size
Summary of the method: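 Measures agonist-induced intracellular calcium rise. Stable human CHRM1 CHO line, 1 h dye load at 37 C, compounds from DMSO, kinetic fluorescence read.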

[14] = cAMP Responsive Elements (CRE) small molecule agonists, cell-based qHTS assay (AID 1963590)
Summary of the method: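 A CRE-responsive beta-lactamase reporter in HEK 293T cells was used. Treatment ran 3 h at 37 C; detection used LiveBLAzer B/G FRET substrate for 2 h at room temperature.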

[15] = cAMP Responsive Elements (CRE) small molecule antagonists, cell-based qHTS assay (AID 1963591; active means well fitted inhibition curve with a large enough effect in the signal ratio in the repeat runs, not every such curve was filed as active; the % refers to the signal ratio)
Summary of the method: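 HEK293T cells carrying a CRE-driven beta-lactamase reporter receive compound and NKH477 (0.25 uM final) for 3 h. Fluorescence from LiveBLAzer B/G FRET substrate is read after 2 h at room temperature.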

[16] = biological target: Beta-2 adrenergic receptor (Homo sapiens) (UniProt P07550); assay: Adrenergic beta2 receptor (ADRB2) small molecule antagonists, cell-based qHTS assay (AID 1963592); further: series mostly up to about 92 µM; nearly all actives have a fitted effect of over 50% in size
Summary of the method: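 Cells (CHO, stable ADRB2 overexpression) incubated 18-20hr at 37C; compounds added from DMSO; agonist mix (1nM isoproterenol, 100uM IBMX, 25uM Ro-20-1724) added; 0.5hr RT; d2-cAMP and anti-cAMP-cryptate added; 1hr RT; 665/615 nm read.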

[17] = biological target: Beta-2 adrenergic receptor (Homo sapiens) (UniProt P07550); assay: Adrenergic beta2 receptor (ADRB2) small molecule agonists, cell-based qHTS assay (AID 1963593);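 further: CHO cells stably overexpressing human ADRB2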
Summary of the method: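 CHO cells stably over-expressing ADRB2 were plated overnight at 37C, then dosed with compounds plus a stimulation mix containing 100uM IBMX and 25uM Ro-20-1724 for 0.5hr at room temperature. cAMP was measured by HTRF competition, 1hr.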

[18] = biological target: D(2) dopamine receptor (Homo sapiens) (UniProt P14416); assay: Dopamine D2 receptor (DRD2) small molecule agonists, cell-based qHTS assay (AID 1963594); further: nearly all actives have a fitted effect of over 35% in size
Summary of the method: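 HEK293 cells stably expressing DRD2 were cultured 24 h at 37 C, then given Ro20-1724 (0.1 mM final) and compounds for 10 min at room temperature. NKH477 (200nM) was then added for 30 min. cAMP was read by HTRF.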

[19] = biological target: D(2) dopamine receptor (Homo sapiens) (UniProt P14416); assay: Dopamine D2 receptor (DRD2) small molecule antagonists, cell-based qHTS assay (AID 1963595; active means well fitted inhibition curve with a large enough effect in the signal ratio in the repeat runs, with a control signal flat; the % refers to the signal ratio)
Summary of the method: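 Antagonism was scored as restored cAMP in HEK293-DRD2 cells. These cells were stimulated with 200 nM NKH477 and 12 nM quinpirole for 30 min at room temperature, in the presence of 0.1 mM Ro20-1724.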

[20] = p53 small molecule agonists, cell-based qHTS assay with human liver microsomes (AID 1963577);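 further: p53 response element beta-lactamase reporter cells with liver microsomes plus NADPH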
Summary of the method: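 HLM-supplemented p53RE-bla reporter assay: 16 h compound exposure at 37 C, microsomes and NADPH each 0.5 mg/mL final, read by fluorescence intensity.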

Measured: Potency

Gonadotropin-releasing hormone receptor (Homo sapiens), sequence (P30968 whole entry, looked up): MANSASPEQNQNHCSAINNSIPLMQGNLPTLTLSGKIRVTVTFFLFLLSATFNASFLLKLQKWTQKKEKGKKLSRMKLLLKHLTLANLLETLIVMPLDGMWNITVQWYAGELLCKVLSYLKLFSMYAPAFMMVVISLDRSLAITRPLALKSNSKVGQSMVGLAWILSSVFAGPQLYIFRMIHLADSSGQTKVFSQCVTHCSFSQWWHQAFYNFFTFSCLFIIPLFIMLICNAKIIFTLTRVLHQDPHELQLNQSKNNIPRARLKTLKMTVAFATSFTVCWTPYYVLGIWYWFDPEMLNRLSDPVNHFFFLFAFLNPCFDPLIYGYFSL
D(2) dopamine receptor (Homo sapiens), sequence (P14416 whole entry, looked up): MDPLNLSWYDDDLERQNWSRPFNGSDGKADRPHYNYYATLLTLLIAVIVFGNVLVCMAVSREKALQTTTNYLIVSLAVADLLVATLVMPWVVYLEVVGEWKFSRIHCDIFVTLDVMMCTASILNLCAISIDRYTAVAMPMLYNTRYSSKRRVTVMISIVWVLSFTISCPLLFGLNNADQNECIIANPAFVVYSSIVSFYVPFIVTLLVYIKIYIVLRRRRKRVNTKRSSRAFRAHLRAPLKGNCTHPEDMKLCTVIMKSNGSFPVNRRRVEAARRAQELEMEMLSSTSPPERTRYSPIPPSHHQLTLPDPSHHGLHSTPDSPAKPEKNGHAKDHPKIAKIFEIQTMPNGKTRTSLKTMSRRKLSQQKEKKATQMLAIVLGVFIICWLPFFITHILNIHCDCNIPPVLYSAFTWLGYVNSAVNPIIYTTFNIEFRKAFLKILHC
Beta-2 adrenergic receptor (Homo sapiens), sequence (P07550 whole entry, looked up): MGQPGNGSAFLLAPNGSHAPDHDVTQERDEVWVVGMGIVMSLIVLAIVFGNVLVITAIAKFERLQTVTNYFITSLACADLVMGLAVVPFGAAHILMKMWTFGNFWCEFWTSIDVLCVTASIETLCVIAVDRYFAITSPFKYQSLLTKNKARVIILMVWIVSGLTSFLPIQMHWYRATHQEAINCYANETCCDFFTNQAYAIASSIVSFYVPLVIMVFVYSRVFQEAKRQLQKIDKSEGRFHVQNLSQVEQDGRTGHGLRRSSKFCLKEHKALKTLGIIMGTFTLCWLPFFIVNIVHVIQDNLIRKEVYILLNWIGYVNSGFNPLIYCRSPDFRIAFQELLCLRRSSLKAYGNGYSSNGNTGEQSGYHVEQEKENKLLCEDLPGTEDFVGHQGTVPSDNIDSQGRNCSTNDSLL
Muscarinic acetylcholine receptor M1 (Homo sapiens), sequence (P11229 whole entry, looked up): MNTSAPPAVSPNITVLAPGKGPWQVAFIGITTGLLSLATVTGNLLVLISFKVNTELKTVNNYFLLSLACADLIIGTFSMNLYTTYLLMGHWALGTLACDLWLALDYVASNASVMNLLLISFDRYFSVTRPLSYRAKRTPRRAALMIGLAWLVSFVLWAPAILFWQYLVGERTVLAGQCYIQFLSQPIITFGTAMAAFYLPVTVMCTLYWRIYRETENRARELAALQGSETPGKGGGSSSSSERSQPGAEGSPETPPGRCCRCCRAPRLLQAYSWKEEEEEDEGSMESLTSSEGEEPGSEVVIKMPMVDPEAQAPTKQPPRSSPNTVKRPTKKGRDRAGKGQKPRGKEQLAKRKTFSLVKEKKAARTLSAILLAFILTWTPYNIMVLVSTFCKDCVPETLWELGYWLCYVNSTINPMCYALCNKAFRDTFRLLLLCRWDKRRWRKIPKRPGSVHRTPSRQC
KiSS-1 receptor (Homo sapiens), sequence (Q969F8 whole entry, looked up): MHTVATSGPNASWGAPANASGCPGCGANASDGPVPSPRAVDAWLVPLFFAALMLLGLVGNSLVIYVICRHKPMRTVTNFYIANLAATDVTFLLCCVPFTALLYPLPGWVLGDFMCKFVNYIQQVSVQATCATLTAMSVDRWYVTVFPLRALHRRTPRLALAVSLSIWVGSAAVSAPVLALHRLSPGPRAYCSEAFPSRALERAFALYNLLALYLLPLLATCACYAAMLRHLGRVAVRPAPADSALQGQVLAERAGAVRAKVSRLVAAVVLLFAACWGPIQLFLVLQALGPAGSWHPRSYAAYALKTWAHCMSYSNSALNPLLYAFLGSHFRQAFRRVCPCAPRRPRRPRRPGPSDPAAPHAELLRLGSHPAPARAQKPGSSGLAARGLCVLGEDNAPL
5-hydroxytryptamine receptor 2A (Homo sapiens), sequence (P28223 whole entry, looked up): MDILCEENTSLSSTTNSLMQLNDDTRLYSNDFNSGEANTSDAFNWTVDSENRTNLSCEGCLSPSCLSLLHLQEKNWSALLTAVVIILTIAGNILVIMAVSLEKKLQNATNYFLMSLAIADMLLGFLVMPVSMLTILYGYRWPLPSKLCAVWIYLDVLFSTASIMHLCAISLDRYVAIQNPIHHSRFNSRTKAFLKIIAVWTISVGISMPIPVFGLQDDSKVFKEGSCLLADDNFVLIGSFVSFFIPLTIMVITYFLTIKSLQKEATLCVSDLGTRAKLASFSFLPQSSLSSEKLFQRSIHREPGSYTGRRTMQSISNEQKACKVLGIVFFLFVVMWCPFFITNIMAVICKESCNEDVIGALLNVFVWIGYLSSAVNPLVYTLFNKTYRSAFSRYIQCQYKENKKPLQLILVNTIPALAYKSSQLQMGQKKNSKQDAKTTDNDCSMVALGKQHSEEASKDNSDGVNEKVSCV

O=S(=O)(O)CC(O)CCl (centres undefined)
not listed: [20]
inactive: all other assays above

CC(C)CCCCCCc1ccc(O)cc1
active: [1] 6.22 µM | [6] 41.5 µM | [7] 18.5 µM | [8] 45.8 µM | [10] 34 µM | [11] 44.4 µM and 49 µM
2.48 µM (active) and inactive: [2]
inactive: [3] | [4] | [5] | [20] | [12] | [16] | [18]

C=CCCC(=O)/C=C/C1C(C)=CCCC1(C)C (centres undefined)
active: [2] 54.5 µM
not listed: [20]
inactive: all other assays above

COCc1ccc(COC)cc1
not listed: [6] | [14]
inactive: all other assays above

Cn1cc(S(C)=O)c(=O)c2ccc(F)cc21 (centres undefined)
not listed: [6]
inactive: all other assays above

c1ccc2ncccc2c1
not listed: [17] | [19] | [20]
inactive: all other assays above

CC(C)c1cccc(C(C)C)c1N
not listed: [8] | [15]
inactive: all other assays above
